# High-throughput results deposited in PubChem BioAssay by Broad Institute.
# CDK5 inh – blocks human CDK5/p35 kinase activity; Q00535+Q15078; Recombinant CDK5/p35, ADP-Glo luminescence, 60 min; inhibition, % at 10 µM; 0.01% of 330,000 active; AID 488839;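 active means highest replicate inhibition of at least 50% and at least 75% of replicates reaching 50%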;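 further: plate controls were DMSO neutral control for no effect and GW8510 at 10 µM for full effect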
# SIRT5 block – inhibitors of human sirtuin-5 desuccinylase; Q9NXA8; AID 652115; inhibition, % at 15 µM; 1.1% of 330,000 active; Purified SirT5, succinyl-peptide AMC, trypsin-coupled fluorescence; in the data active means inhibition above about 15%
# Target sequence (Q9NXA8 whole entry, looked up): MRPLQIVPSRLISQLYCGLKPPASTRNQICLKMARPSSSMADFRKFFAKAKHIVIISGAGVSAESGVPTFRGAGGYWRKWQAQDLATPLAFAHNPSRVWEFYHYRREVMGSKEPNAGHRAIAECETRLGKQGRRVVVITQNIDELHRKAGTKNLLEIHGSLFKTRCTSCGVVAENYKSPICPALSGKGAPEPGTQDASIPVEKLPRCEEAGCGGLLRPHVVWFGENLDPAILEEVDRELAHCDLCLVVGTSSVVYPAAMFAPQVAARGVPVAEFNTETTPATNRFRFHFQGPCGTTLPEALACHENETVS
# PvdQ acylase – P. aeruginosa PvdQ acylase inhibition; purified PvdQ acylase, fluorescence plate reader; inhibition, % at 10 µM; 0.063% of 340,000 active; in the data active means inhibition above about 30%, passing the limit was not always enough;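 further: 0% = vehicle neutral wells and 100% = reference inhibitor wells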
# FGF22 binding – binders of recombinant human FGF22 by thermal shift; activity (Tm shift, normalised), % at 9.99 µM; AID 651658; Q9HCT0; 1.5% of 340,000 active; SYPRO orange fluorescence; percent of sucrose octasulfate shift, DMSO zero;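 active means mean Tm shift, scaled 0 neutral to 100 positive control, at about 1.3% or above, every replicate too, limit read from the data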
# Target sequence (Q9HCT0 whole entry, looked up): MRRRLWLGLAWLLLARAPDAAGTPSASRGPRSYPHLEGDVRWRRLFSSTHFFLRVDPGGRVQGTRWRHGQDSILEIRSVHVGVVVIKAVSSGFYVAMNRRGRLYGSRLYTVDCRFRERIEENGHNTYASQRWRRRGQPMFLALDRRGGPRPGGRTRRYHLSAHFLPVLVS
# PglD DTNB – inhibitors of Campylobacter jejuni PglD acetyltransferase; purified PglD enzyme, DTNB colorimetric CoA detection; inhibition, % at 12.5 µM; 0.098% of 360,000 active; in the data active means inhibition above about 16%, passing the limit was not always enough
# dFosB act-1 – activators of mouse delta FosB homodimer; purified delta FosB, TAMRA-CDK5 oligo fluorescence polarization; percent of positive-control signal above neutral wells; activation, % at 25 µM; 0.99% of 340,000 active; AID 493131;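 active means mean activation above about 17%, with every replicate also reaching it, limit read from the data, passing the limit was not always enough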
# dFosB act-2 – enhances mouse delta FosB homodimer binding to DNA; shares compounds with dFosB act-1; purified delta FosB, TAMRA-CDK5 oligo fluorescence polarization; normalised: neutral wells 0, positive control 100; activation, % at 24.9 µM; 2,400 tested, under 10 active; AID 588690;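 active means highest replicate activation at or above 34% and every replicate reaching that threshold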;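 further: higher polarization means more probe DNA bound by delta FosB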
# * marks the source's active call; other numbers are inactive results; x = not tested or not shown. This is a sample that favours compounds with a hit; in the whole collection about 2.8% have one here.
SMILES,CDK5 inh,SIRT5 block,PvdQ acylase,FGF22 binding,PglD DTNB,dFosB act-1,dFosB act-2
CC=Cc1ccc2n(c1=O)C[C@H]1[C@H](CO)[C@@H](C(=O)NCC)[C@@H]2N1C(=O)C1CC1 (mixture of isomers),x,-1,x,0,-3,x,x
Cc1cc(C)c2nc3nc(C)c(C)cc3c(N)c2c1,0,0,-18,0,x,26*,2
CC1CCN(S(=O)(=O)c2ccc(C(=O)Nc3sccc3C(N)=O)cc2)CC1,-2,1,-15,0,-3,53*,3
O=C(Nc1nnc(Cc2ccc(F)cc2)s1)Nc1ccccc1F,0,6,10,0,2,27*,7
Oc1ccc(Cl)cc1-c1cc(-c2cccc(Br)c2)n[nH]1,0,x,-17,x,2,46*,-1
O=C1OC(Oc2ccccc2)(c2ccccc2)c2ccccc21 (stereo not drawn),1,x,-1,x,-4,-8,x
Cc1c(C(=O)Nc2ccc(S(N)(=O)=O)cc2)oc2ccc(Cl)cc12,0,3,-3,0,x,27*,2
O=C(c1ccncc1)N1CC2(C1)[C@H](c1ccccc1)[C@@H](CO)N2Cc1ccccn1,x,-3,x,0,x,x,x
Cc1noc(C)c1S(=O)(=O)Nc1ccc2c(c1)C(=O)N([C@@H](C)CO)C[C@H](C)[C@@H](CN(C)S(=O)(=O)c1c(C)noc1C)OCCCC[C@H](C)O2,x,9,x,0,-1,x,x
CCCN(C)C[C@@H]1Oc2cc(C3=CCCCC3)ccc2S(=O)(=O)N([C@@H](C)CO)C[C@@H]1C,x,-6,x,0,2,x,x
Cc1nn(Cc2c(Cl)cccc2Cl)c(Cl)c1/C=N/NC(=O)c1cccnc1,0,-1,-2,0,x,56*,4
O=C(NCC(=O)N(c1ccc2c(c1)OCO2)C(C(=O)NC1CCCC1)c1cccs1)c1ccco1 (stereo not drawn),-1,x,-13,x,-4,50*,2
O=C(NNC(=O)c1cc2ccccc2cc1O)Nc1ccc(F)cc1F,0,-2,-2,0,-1,30*,-10
CC=Cc1ccc2n(c1=O)C[C@H]1[C@H](CO)[C@@H](C(=O)N[C@@H](C)c3ccccc3)[C@@H]2N1Cc1ccccc1 (mixture of isomers),x,4,x,0,x,x,x
Cc1nn(CC(=O)NCCc2cccs2)c(=O)c2cc3ccccc3n12,2,1,-7,0,-4,26*,4
CCCNC(=O)N1[C@H](CN(C)C(C)=O)[C@H](c2ccc(C3=CCCC3)cc2)[C@@H]1CO,x,10,x,0,-2,x,x
N#C[C@H]1[C@@H](c2ccccc2-c2ccccc2F)[C@@H](CO)N1C(=O)Cc1ccccc1,x,2,x,0,x,x,x
CCCCn1c(SCC(=O)c2ccc(OCC)cc2)nc2cc(S(N)(=O)=O)ccc21,-1,x,-8,x,2,-8,x
COCCOC(=O)N1C(=O)[C@@]2(c3cc(C#Cc4ccc(OC)cc4)ccc31)[C@H](C(=O)NC[C@H](O)c1ccccc1)[C@H]1C(=O)O[C@H](c3ccccc3)[C@H](c3ccccc3)N1[C@@H]2c1ccc(O)cc1,x,-1,x,0,3,x,x
CC(=O)Nc1ccc2nc(NC(=O)COc3cccc(C)c3)sc2c1,0,-3,-4,0,6,47*,7
O=C(N=C1c2ccccc2CN1c1ccccc1)c1cccc([N+](=O)[O-])c1,1,x,-10,x,x,-8,x
Cc1cccc(NC(=O)CN2C(=O)S/C(=C\c3ccccn3)C2=O)c1,-3,1,-7,0,x,41*,4
C[C@H](CO)N1C[C@H](C)[C@@H](CN(C)C(=O)Nc2ccc(F)cc2)OCCCC[C@H](C)Oc2ccc(NS(=O)(=O)c3cccs3)cc2C1=O,x,5,x,-1,6,x,x
C/C(=N\NC(=S)NC1CCCCC1)c1ccc(C#N)cc1,0,-2,-9,0,3,36*,6
C[C@@H]1CN([C@H](C)CO)S(=O)(=O)c2ccc(C3=CCCCC3)cc2O[C@H]1CN(C)C(=O)c1ccccc1,x,3,x,0,0,x,x
SMILES,CDK5 inh,SIRT5 block,PvdQ acylase,FGF22 binding,PglD DTNB,dFosB act-1,dFosB act-2
COc1ccc2sc(N(CCCN(C)C)C(=O)c3ccc(S(=O)(=O)N4CCc5ccccc5C4)cc3)nc2c1,1,-9,-2,-1,-3,33*,1
C[C@@H]1CCCCO[C@H](CN(C)S(=O)(=O)c2ccc(Cl)cc2)[C@@H](C)CN([C@H](C)CO)C(=O)c2cc(NC(=O)CCCCCC(=O)Nc3ccccc3N)ccc2O1,x,0,x,0,x,x,x
Cc1ccc(CCNC(=O)C2CCN(S(=O)(=O)c3cccc4nsnc34)CC2)cc1,0,x,-12,x,3,33*,2
Cc1ccc(C(C)C)c(OCC(=O)NNC(=O)Cn2[nH]c(=O)c3ccccc3c2=O)c1,0,-5,-4,0,0,35*,4
Cn1cnc(S(=O)(=O)N2C[C@H](O)COC[C@H]3O[C@H](CC(=O)NC4CCC4)CC[C@@H]32)c1,x,x,x,0,6,x,x
CCN(CC(=O)Nc1ccc(N2CCOCC2)cc1)CC(=O)NC(C)(C)C,1,x,-5,x,x,2,x
CN(C)S(=O)(=O)c1ccc(S(=O)(=O)NCc2ccc3c(c2)OCO3)cc1,1,2,11,x,1,36*,-6
CN(CC(=O)Nc1ccccc1C(F)(F)F)C(=O)CCc1nc2sc3c(c2c(=O)[nH]1)CCCC3,-1,0,1,0,-1,23*,2
Cc1ccc(-c2cc(C(=O)N/N=C/c3ccc(Cl)cc3)n[nH]2)o1,0,2,-5,0,0,27*,1
COc1ccc(NC(=O)Cn2nnc(C(=O)Nc3ccc(F)c(Cl)c3)c2N)cc1,-7,15*,-28,0,10,32*,4
COc1ccc(NC(=O)N(C)C[C@H]2Oc3ccc(NS(C)(=O)=O)cc3CC(=O)N([C@H](C)CO)C[C@@H]2C)cc1,x,-3,x,0,-2,x,x
COc1ccc(-c2nnc(SCc3nc4ccccc4c(=O)[nH]3)o2)cc1,1,-4,-8,0,-2,19*,-2
C[C@H](CO)N1C[C@H](C)[C@H](CN(C)Cc2ccccc2C(=O)O)Oc2ncc(C3=CCCC3)cc2C1=O,x,8,x,0,1,x,x
Cc1ccc(-c2ccc(C3[C@@H]4CN(S(=O)(=O)c5ccccc5)C[C@H]3N4)cc2)cc1 (stereo partly drawn),x,-3,x,x,x,x,x
C[C@@H]1CN([C@@H](C)CO)C(=O)c2cc(C3=CCCCC3)cnc2O[C@H]1CN(C)Cc1ccncc1,x,3,x,0,-1,x,x
CCOC(=O)c1cc(C#N)c(SCC(N)=O)[nH]c1=O,1,-7,-5,0,x,-1,x
O=C(Cn1cnc2sc3c(c2c1=O)CCCC3)NCC(=O)Nc1c(F)cccc1F,-5,1,-11,0,x,32*,0
COc1ccccc1/C=C/C(=O)NCC(=O)N/N=C/c1ccccc1,0,-1,-1,0,x,-9,x
CN1CCc2cc3c(c4c2[C@H]1[C@H](O)c1ccccc1-4)OCO3,0,-2,-8,0,-4,32*,-1
COC(=O)C(=C/C=C/c1cccnc1)C(=O)OC,0,3,8,43*,-2,1,x
